# Experimental data: PubChem BioAssay AID504920 (Johns Hopkins Ion Channel Center, 2011)
# A number with no mark means an inactive call.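 Rule for the calls: active = peak hERG channel inhibition above 30% at some tested dose, together with a fitted dose response curve; inactive = no hERG inhibition at any dose, or no curve.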
# Target: Voltage-gated inwardly rectifying potassium channel KCNH2 (Homo sapiens) (UniProt Q12809)
# Assay: KCNH2 potassium channel blockade – FluxOR Tl flux, hERG-expressing cells, selectivity assay for KCNK9 inhibitor project, SAR follow-up (AID 504920)
# Settings: FluxOR thallium flux fluorescence; series mostly up to 30 µM; fluorescence ratio, lower = inhibition: at the top concentration
# Voltage-gated inwardly rectifying potassium channel KCNH2 (Homo sapiens), sequence (Q12809 whole entry, looked up): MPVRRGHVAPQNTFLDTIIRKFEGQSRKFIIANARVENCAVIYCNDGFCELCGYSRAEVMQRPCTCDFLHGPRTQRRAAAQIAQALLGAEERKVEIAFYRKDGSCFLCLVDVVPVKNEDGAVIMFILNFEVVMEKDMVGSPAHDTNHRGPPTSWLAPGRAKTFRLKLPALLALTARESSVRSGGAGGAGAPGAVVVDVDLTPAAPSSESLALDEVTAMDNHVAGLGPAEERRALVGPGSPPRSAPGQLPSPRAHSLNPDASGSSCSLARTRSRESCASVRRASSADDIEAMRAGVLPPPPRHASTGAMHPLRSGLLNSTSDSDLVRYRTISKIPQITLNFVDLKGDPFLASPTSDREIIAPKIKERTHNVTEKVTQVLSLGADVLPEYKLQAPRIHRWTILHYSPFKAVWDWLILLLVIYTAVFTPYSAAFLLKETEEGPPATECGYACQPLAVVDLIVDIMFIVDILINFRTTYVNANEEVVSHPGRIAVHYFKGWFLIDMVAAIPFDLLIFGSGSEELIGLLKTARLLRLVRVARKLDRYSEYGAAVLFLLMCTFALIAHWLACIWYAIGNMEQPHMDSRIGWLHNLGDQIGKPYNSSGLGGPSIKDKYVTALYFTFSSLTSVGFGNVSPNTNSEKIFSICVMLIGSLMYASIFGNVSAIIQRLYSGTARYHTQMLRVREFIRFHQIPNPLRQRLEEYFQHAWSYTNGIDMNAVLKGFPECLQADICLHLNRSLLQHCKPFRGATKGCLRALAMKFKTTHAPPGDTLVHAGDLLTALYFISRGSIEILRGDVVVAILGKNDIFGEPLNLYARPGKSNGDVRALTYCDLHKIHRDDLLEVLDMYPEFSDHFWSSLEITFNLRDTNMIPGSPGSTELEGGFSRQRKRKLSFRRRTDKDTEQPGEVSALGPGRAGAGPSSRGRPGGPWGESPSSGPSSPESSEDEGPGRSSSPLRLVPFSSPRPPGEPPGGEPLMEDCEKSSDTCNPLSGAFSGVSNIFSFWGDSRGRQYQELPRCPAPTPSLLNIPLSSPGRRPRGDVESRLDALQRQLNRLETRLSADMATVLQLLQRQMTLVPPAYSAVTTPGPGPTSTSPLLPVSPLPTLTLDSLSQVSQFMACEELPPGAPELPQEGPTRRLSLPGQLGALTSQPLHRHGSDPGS
row,Compound,"fluorescence ratio, lower = inhibition"
1,Cc1cccc(NC(=O)c2ccccc2NC(=O)c2ccccc2)c1,0.494
2,Cc1cccc(C(=O)Nc2ccc(C(=O)Nc3ccccc3)cc2)c1,0.47
3,Cc1cccc(C(=O)Nc2cccc(C(=O)Nc3ccccc3)c2)c1,0.362
4,Cc1cccc(C(=O)Nc2ccccc2C(=O)Nc2ccccc2)c1,0.274
5,Cc1cccc(NC(=O)c2cccc(NC(=O)c3ccccc3)c2)c1,0.4
